# Source: article PMC7862700, “An all-to-all approach to the identification of sequence-specific readers for epigenetic DNA modifications on cytosine”
# Legend:
# Assay in all cases: DAPPL (digital affinity profiling via proximity ligation, sequencing); 10 mM Tris-HCl pH 7.5, 50 mM NaCl, 1 mM DTT, 4% glycerol, room temperature, 30 min; GST-TFs on glutathione beads, 16-mer random dsDNA library, 0.1% formaldehyde crosslink after washing; high values mean tight binding
# Conditions in all cases: protein: recombinant; tags: N-terminal GST; dsDNA, one strand shown
# [1] = target: T1, FLI1 (Homo sapiens, UniProt Q01543 1-452)
# T1 sequence: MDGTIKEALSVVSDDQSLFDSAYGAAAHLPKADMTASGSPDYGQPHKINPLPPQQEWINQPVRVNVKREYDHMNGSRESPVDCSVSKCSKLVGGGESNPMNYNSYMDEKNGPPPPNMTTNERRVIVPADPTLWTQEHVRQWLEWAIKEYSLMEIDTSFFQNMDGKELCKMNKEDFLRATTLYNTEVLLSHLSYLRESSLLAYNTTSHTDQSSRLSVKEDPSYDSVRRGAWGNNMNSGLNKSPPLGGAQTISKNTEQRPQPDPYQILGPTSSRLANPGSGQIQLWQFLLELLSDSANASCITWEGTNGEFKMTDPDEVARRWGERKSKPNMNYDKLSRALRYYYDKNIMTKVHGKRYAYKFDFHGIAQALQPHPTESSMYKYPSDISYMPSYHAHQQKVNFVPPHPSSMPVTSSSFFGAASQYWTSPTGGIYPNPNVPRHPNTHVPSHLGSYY
# Method in brief: (§1)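 Pools were built from human transcription factors expressed in yeast as GST fusions, captured on glutathione beads and DNA-barcoded, along with a tag-only sample. Incubation with 200 nmole of a 16-mer random double-stranded DNA library lasted 30 min at room temperature in Tris/NaCl/DTT/glycerol buffer, and was followed by washing, 0.1% formaldehyde crosslinking, proximity ligation, PCR amplification and Illumina NextSeq500 sequencing. Binding signal is the quotient of each hexamer's read frequency for a factor and its frequency for the tag-only sample.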
# [2] = target: T2, ELK1 (Homo sapiens, UniProt P19419 1-428)
# T2 sequence: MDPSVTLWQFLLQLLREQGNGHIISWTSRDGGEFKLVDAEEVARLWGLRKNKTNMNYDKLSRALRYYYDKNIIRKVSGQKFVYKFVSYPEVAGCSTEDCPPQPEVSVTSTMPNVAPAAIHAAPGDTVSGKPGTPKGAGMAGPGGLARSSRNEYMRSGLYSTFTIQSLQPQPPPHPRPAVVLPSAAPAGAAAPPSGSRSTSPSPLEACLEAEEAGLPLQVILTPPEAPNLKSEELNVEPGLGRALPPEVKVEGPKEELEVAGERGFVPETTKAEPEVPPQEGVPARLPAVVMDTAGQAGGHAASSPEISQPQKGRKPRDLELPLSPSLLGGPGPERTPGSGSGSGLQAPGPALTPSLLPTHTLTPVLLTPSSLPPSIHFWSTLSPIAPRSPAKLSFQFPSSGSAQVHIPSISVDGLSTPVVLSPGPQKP
# Method in brief: as §1
# [3] = target: T3, GABPA (Homo sapiens, UniProt Q06546 1-454)
# T3 sequence: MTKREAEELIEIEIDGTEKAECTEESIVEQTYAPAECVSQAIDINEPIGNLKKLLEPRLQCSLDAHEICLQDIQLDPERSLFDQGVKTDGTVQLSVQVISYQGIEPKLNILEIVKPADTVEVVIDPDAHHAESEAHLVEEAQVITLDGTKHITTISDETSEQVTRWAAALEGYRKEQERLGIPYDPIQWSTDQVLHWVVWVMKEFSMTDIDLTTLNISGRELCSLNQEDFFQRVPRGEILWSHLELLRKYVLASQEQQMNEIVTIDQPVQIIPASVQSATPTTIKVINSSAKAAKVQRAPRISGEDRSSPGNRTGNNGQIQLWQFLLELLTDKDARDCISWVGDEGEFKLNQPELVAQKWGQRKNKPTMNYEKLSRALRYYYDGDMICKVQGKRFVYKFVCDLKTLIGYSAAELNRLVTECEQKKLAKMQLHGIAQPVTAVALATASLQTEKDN
# Method in brief: as §1
# [4] = target: T4, ERG (Homo sapiens, UniProt P11308 1-479)
# T4 sequence: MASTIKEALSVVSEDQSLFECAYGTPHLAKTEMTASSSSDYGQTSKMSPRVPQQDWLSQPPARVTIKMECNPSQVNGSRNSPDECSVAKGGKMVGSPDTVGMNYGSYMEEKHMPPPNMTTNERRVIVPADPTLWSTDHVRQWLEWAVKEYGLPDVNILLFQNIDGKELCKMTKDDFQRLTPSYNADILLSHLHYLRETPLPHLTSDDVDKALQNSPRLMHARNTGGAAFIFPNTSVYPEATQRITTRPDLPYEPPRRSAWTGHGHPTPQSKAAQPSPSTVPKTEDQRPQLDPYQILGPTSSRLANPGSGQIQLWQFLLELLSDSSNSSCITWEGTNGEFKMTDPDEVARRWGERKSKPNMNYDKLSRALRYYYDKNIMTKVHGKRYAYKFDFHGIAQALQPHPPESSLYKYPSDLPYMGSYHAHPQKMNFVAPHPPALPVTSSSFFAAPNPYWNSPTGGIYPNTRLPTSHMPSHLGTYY
# Method in brief: as §1
# [5] = target: ELF1 (Homo sapiens, UniProt P32519 1-619)
# Sequence of ELF1 (P32519 whole entry): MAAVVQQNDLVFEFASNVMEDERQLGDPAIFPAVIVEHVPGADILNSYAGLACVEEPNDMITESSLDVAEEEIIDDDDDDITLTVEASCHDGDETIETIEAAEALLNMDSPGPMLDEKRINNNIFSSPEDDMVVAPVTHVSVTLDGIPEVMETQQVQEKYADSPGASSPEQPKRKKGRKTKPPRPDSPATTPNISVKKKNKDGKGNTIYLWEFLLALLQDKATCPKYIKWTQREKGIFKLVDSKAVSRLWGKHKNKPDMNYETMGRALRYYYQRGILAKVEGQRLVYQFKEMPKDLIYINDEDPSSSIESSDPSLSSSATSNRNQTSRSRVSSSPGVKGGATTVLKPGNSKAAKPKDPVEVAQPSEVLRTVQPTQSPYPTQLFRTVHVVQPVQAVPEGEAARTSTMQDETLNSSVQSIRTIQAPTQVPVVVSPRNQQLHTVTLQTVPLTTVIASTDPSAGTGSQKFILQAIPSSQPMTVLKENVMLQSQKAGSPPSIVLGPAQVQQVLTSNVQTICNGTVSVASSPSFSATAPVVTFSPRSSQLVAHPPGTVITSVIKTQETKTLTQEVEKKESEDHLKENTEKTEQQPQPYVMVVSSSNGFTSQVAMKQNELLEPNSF
# Method in brief: as §1
# [6] = target: T5, EHF (Homo sapiens, UniProt Q9NZC4 1-300)
# T5 sequence: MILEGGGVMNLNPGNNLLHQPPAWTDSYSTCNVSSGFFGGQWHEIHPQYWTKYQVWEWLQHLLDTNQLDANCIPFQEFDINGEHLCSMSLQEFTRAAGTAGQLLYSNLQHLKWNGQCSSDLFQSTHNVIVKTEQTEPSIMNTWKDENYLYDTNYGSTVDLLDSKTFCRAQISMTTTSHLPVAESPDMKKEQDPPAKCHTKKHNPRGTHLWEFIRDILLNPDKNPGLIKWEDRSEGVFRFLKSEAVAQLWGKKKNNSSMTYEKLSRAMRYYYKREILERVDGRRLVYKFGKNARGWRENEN
# Method in brief: as §1
# [7] = target: SPI1 (Homo sapiens, UniProt P17947 1-270)
# Method in brief: as §1
# [8] = target: SPIB (Homo sapiens, UniProt Q01892 1-262)
# Sequence of SPIB (Q01892 whole entry): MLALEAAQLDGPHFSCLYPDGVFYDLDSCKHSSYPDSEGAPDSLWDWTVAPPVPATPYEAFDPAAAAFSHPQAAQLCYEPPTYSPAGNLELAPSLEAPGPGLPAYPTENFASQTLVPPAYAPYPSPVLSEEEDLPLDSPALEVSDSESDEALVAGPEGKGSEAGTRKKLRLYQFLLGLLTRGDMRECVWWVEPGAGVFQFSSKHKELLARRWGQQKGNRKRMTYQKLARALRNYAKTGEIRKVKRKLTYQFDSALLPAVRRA
# Method in brief: as §1
# [9] = target: T6, ELK3 (Homo sapiens, UniProt P41970 1-407)
# T6 sequence: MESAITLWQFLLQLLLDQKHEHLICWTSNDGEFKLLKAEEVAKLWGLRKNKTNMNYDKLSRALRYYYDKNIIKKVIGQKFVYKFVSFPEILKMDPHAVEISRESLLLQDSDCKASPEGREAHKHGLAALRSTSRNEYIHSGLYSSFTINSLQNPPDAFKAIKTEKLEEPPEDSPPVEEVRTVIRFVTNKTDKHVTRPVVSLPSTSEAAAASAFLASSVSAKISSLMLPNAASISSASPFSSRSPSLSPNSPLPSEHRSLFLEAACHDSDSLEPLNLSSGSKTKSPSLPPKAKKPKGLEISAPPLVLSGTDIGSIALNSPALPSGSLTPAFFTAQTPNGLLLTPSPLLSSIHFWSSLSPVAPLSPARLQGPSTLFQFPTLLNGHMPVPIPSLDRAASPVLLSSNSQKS
# Method in brief: as §1
sequence,measurement,setting,value
TGTTTA,binding signal,[1],"1.2 fold enrichment (6-mer frequency, TF over GST control)"
same,binding signal,[2],"1.09 fold enrichment (6-mer frequency, TF over GST control)"
same,binding signal,[3],"1.18 fold enrichment (6-mer frequency, TF over GST control)"
same,binding signal,[4],"1.17 fold enrichment (6-mer frequency, TF over GST control)"
same,binding signal,[5],"1.13 fold enrichment (6-mer frequency, TF over GST control)"
same,binding signal,[6],"1.19 fold enrichment (6-mer frequency, TF over GST control)"
same,binding signal,[7],"1.12 fold enrichment (6-mer frequency, TF over GST control)"
same,binding signal,[8],"1.21 fold enrichment (6-mer frequency, TF over GST control)"
same,binding signal,[9],"1.2 fold enrichment (6-mer frequency, TF over GST control)"
